# The supplement of paper PMC4466140
# Experiments:
# Experiment in all cases: SPOT peptide array binding signal intensity (averaged, normalized) (arbitrary units (background-subtracted, floor 0; scale differs between SH3 domains)); higher = stronger binding of the SH3 domain to the peptide
# [1] = molecular target: AgAbp1
# Outline: (§1)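 Four yeast species supplied the SH3 domains, which were expressed as GST fusions in E. coli BL21(DE3) and purified on glutathione Sepharose. Incubation with cellulose membranes carrying synthetic 15-mer peptides, cysteines exchanged for serines, ran overnight at 4°C at 10 μg/ml in TBS-based blocking buffer. Binding signal is reported as normalized, background-subtracted spot intensity averaged over replicates, in arbitrary units not shared between domains.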
# [2] = molecular target: AgBbc1
# Outline: as §1
# [3] = molecular target: AgBem1-D1
# Outline: as §1
# [4] = molecular target: AgBzz1-D1
# Outline: as §1
# [5] = molecular target: AgBzz1-D2
# Outline: as §1
# [6] = molecular target: AgCyk3
# Outline: as §1
# [7] = molecular target: AgFus1
# Outline: as §1
# [8] = molecular target: AgHof1
# Outline: as §1
# [9] = molecular target: AgHse1
# Outline: as §1
# [10] = molecular target: AgLsb1
# Outline: as §1
# [11] = molecular target: AgLsb4
# Outline: as §1
# [12] = molecular target: AgMyo5
# Outline: as §1
# [13] = molecular target: AgNbp2
# Outline: as §1
# [14] = molecular target: AgRvs167
# Outline: as §1
# [15] = molecular target: AgSho1
# Outline: as §1
# [16] = molecular target: AgSla1-D1-D2
# Outline: as §1
# [17] = molecular target: AgSla1-D3
# Outline: as §1
# [18] = molecular target: CaAbp1-D1
# Outline: as §1
# [19] = molecular target: CaAbp1-D2
# Outline: as §1
# [20] = molecular target: CaBbc1
# Outline: as §1
# [21] = molecular target: CaBem1-D1
# Outline: as §1
# [22] = molecular target: CaBzz1-D1
# Outline: as §1
# [23] = molecular target: CaBzz1-D2
# Outline: as §1
# [24] = molecular target: CaCyk3
# Outline: as §1
# [25] = molecular target: CaFus1
# Outline: as §1
# [26] = molecular target: CaHof1
# Outline: as §1
# [27] = molecular target: CaHse1
# Outline: as §1
# [28] = molecular target: CaLsb1
# Outline: as §1
# [29] = molecular target: CaLsb4
# Outline: as §1
# [30] = molecular target: CaMyo5
# Outline: as §1
# [31] = molecular target: CaNbp2
# Outline: as §1
# [32] = molecular target: CaRvs167
# Outline: as §1
# [33] = molecular target: CaRvs167-3
# Outline: as §1
# [34] = molecular target: CaSho1
# Outline: as §1
# [35] = molecular target: CaSla1-D1-D2
# Outline: as §1
# [36] = molecular target: CaSla1-D3
# Outline: as §1
# [37] = molecular target: ScAbp1
# Outline: as §1
# [38] = molecular target: ScBbc1
# Outline: as §1
# [39] = molecular target: ScBem1-D1
# Outline: as §1
# [40] = molecular target: ScBzz1-D1
# Outline: as §1
# [41] = molecular target: ScBzz1-D2
# Outline: as §1
# [42] = molecular target: ScCyk3
# Outline: as §1
# [43] = molecular target: ScFus1
# Outline: as §1
# [44] = molecular target: ScHof1
# Outline: as §1
# [45] = molecular target: ScHse1
# Outline: as §1
# [46] = molecular target: ScLsb1
# Outline: as §1
# [47] = molecular target: ScLsb2
# Outline: as §1
# [48] = molecular target: ScLsb3
# Outline: as §1
# [49] = molecular target: ScLsb4
# Outline: as §1
# [50] = molecular target: ScMyo3
# Outline: as §1
# [51] = molecular target: ScMyo5
# Outline: as §1
# [52] = molecular target: ScNbp2
# Outline: as §1
# [53] = molecular target: ScPex13
# Outline: as §1
# [54] = molecular target: ScRvs167
# Outline: as §1
# [55] = molecular target: ScSho1
# Outline: as §1
# [56] = molecular target: ScSla1-D1-D2
# Outline: as §1
# [57] = molecular target: ScSla1-D3
# Outline: as §1
# [58] = molecular target: SpAbp1-D1
# Outline: as §1
# [59] = molecular target: SpBbc1
# Outline: as §1
# [60] = molecular target: SpBzz1-D1
# Outline: as §1
# [61] = molecular target: SpBzz1-D2
# Outline: as §1
# [62] = molecular target: SpCyk3
# Outline: as §1
# [63] = molecular target: SpHof1
# Outline: as §1
# [64] = molecular target: SpHof1-2
# Outline: as §1
# [65] = molecular target: SpHof1-3
# Outline: as §1
# [66] = molecular target: SpHse1
# Outline: as §1
# [67] = molecular target: SpLsb1
# Outline: as §1
# [68] = molecular target: SpLsb4
# Outline: as §1
# [69] = molecular target: SpMyo1
# Outline: as §1
# [70] = molecular target: SpNbp2
# Outline: as §1
# [71] = molecular target: SpPex13
# Outline: as §1
# [72] = molecular target: SpRvs167
# Outline: as §1
# [73] = molecular target: SpSla1-D1-D2
# Outline: as §1
# [74] = molecular target: SpSla1-D3
# Outline: as §1
binder,measurement,setting,value
NFLRLLIGLPSQNEL,SPOT peptide array binding signal intensity,[1],≤ 0
same,SPOT peptide array binding signal intensity,[2],4.25
same,SPOT peptide array binding signal intensity,[3],132
same,SPOT peptide array binding signal intensity,[4],17.5
same,SPOT peptide array binding signal intensity,[5],6.5
same,SPOT peptide array binding signal intensity,[6],3.5
same,SPOT peptide array binding signal intensity,[7],950
same,SPOT peptide array binding signal intensity,[8],31.5
same,SPOT peptide array binding signal intensity,[9],2760
same,SPOT peptide array binding signal intensity,[10],≤ 0
same,SPOT peptide array binding signal intensity,[11],248
same,SPOT peptide array binding signal intensity,[12],2.75
same,SPOT peptide array binding signal intensity,[13],39
same,SPOT peptide array binding signal intensity,[14],2
same,SPOT peptide array binding signal intensity,[15],263
same,SPOT peptide array binding signal intensity,[16],50
same,SPOT peptide array binding signal intensity,[17],4.5
same,SPOT peptide array binding signal intensity,[18],≤ 0
same,SPOT peptide array binding signal intensity,[19],≤ 0
same,SPOT peptide array binding signal intensity,[20],≤ 0
same,SPOT peptide array binding signal intensity,[21],≤ 0
same,SPOT peptide array binding signal intensity,[22],39
same,SPOT peptide array binding signal intensity,[23],37
same,SPOT peptide array binding signal intensity,[24],4
same,SPOT peptide array binding signal intensity,[25],2560
same,SPOT peptide array binding signal intensity,[26],1.5
same,SPOT peptide array binding signal intensity,[27],156
same,SPOT peptide array binding signal intensity,[28],2.5
same,SPOT peptide array binding signal intensity,[29],3
same,SPOT peptide array binding signal intensity,[30],8.25
same,SPOT peptide array binding signal intensity,[31],259
same,SPOT peptide array binding signal intensity,[32],72
same,SPOT peptide array binding signal intensity,[33],143
same,SPOT peptide array binding signal intensity,[34],731
same,SPOT peptide array binding signal intensity,[35],≤ 0
same,SPOT peptide array binding signal intensity,[36],41.2
same,SPOT peptide array binding signal intensity,[37],≤ 0
same,SPOT peptide array binding signal intensity,[38],0.5
same,SPOT peptide array binding signal intensity,[39],18
same,SPOT peptide array binding signal intensity,[40],19
same,SPOT peptide array binding signal intensity,[41],21
same,SPOT peptide array binding signal intensity,[42],101
same,SPOT peptide array binding signal intensity,[43],1020
same,SPOT peptide array binding signal intensity,[44],1.5
same,SPOT peptide array binding signal intensity,[45],2880
same,SPOT peptide array binding signal intensity,[46],0.75
same,SPOT peptide array binding signal intensity,[47],≤ 0
same,SPOT peptide array binding signal intensity,[48],276
same,SPOT peptide array binding signal intensity,[49],≤ 0
same,SPOT peptide array binding signal intensity,[50],4
same,SPOT peptide array binding signal intensity,[51],≤ 0
same,SPOT peptide array binding signal intensity,[52],53
same,SPOT peptide array binding signal intensity,[53],≤ 0
same,SPOT peptide array binding signal intensity,[54],11.7
same,SPOT peptide array binding signal intensity,[55],1160
same,SPOT peptide array binding signal intensity,[56],≤ 0
same,SPOT peptide array binding signal intensity,[57],8.5
same,SPOT peptide array binding signal intensity,[58],1
same,SPOT peptide array binding signal intensity,[59],3.75
same,SPOT peptide array binding signal intensity,[60],22
same,SPOT peptide array binding signal intensity,[61],≤ 0
same,SPOT peptide array binding signal intensity,[62],7
same,SPOT peptide array binding signal intensity,[63],121
same,SPOT peptide array binding signal intensity,[64],31.5
same,SPOT peptide array binding signal intensity,[65],443
same,SPOT peptide array binding signal intensity,[66],3340
same,SPOT peptide array binding signal intensity,[67],≤ 0
same,SPOT peptide array binding signal intensity,[68],≤ 0
same,SPOT peptide array binding signal intensity,[69],0.5
same,SPOT peptide array binding signal intensity,[70],52.5
same,SPOT peptide array binding signal intensity,[71],52
same,SPOT peptide array binding signal intensity,[72],9.83
same,SPOT peptide array binding signal intensity,[73],4
same,SPOT peptide array binding signal intensity,[74],8
TPEIPPPLPPKIMVH,SPOT peptide array binding signal intensity,[31],9
same,SPOT peptide array binding signal intensity,[32],29.8
same,SPOT peptide array binding signal intensity,[33],≤ 0
same,SPOT peptide array binding signal intensity,[34],124
same,SPOT peptide array binding signal intensity,[35],≤ 0
same,SPOT peptide array binding signal intensity,[36],≤ 0
same,SPOT peptide array binding signal intensity,[37],≤ 0
same,SPOT peptide array binding signal intensity,[38],≤ 0
same,SPOT peptide array binding signal intensity,[39],≤ 0
same,SPOT peptide array binding signal intensity,[40],≤ 0
same,SPOT peptide array binding signal intensity,[41],11
same,SPOT peptide array binding signal intensity,[42],≤ 0
same,SPOT peptide array binding signal intensity,[43],≤ 0
same,SPOT peptide array binding signal intensity,[44],722
same,SPOT peptide array binding signal intensity,[45],≤ 0
same,SPOT peptide array binding signal intensity,[46],109
same,SPOT peptide array binding signal intensity,[47],≤ 0
same,SPOT peptide array binding signal intensity,[48],6940
same,SPOT peptide array binding signal intensity,[49],376
same,SPOT peptide array binding signal intensity,[50],611
same,SPOT peptide array binding signal intensity,[51],380
same,SPOT peptide array binding signal intensity,[52],2
same,SPOT peptide array binding signal intensity,[53],1210
same,SPOT peptide array binding signal intensity,[54],525
same,SPOT peptide array binding signal intensity,[55],1610
same,SPOT peptide array binding signal intensity,[56],≤ 0
same,SPOT peptide array binding signal intensity,[57],≤ 0
same,SPOT peptide array binding signal intensity,[58],≤ 0
same,SPOT peptide array binding signal intensity,[59],0.5
same,SPOT peptide array binding signal intensity,[60],68
same,SPOT peptide array binding signal intensity,[61],≤ 0
same,SPOT peptide array binding signal intensity,[62],≤ 0
same,SPOT peptide array binding signal intensity,[63],≤ 0
same,SPOT peptide array binding signal intensity,[64],0.5
same,SPOT peptide array binding signal intensity,[65],≤ 0
same,SPOT peptide array binding signal intensity,[66],148
same,SPOT peptide array binding signal intensity,[67],463
same,SPOT peptide array binding signal intensity,[68],852
same,SPOT peptide array binding signal intensity,[69],723
same,SPOT peptide array binding signal intensity,[70],≤ 0
same,SPOT peptide array binding signal intensity,[71],9
same,SPOT peptide array binding signal intensity,[72],1520
same,SPOT peptide array binding signal intensity,[73],≤ 0
same,SPOT peptide array binding signal intensity,[74],≤ 0
